Results as given in PubChem BioAssay (Tox21).
Values joined by “and” are separate entries in the source; they are usually repeats but may differ in a detail not shown here. Equal values may be shown once. Records with an inconclusive call do not appear. Where a call stands in place of a potency, no number is given. The source holds several records for some structures; these can differ, active in one and inactive in another. Active and inactive are the calls of the source. Calls follow the shape of the dose curve; as a rule, active = well fitted cell-killing curve with a large enough effect in the repeat runs; inconclusive = weak or mixed curves, or effect the other way; inactive = flat fitted curve, though single readings scatter.

Assay: qHTS RealTime-Glo MT Cell Viability Assay in HEK293 cells - 8 hour (AID 1224887); also: nearly all actives have a fitted effect of over 50% in size
Details: RealTime-Glo luminescence; series mostly up to 76.8 µM
Source text: U.S. Tox21 Program National Center for Advancing Translational Sciences [NCATS] NIH Chemical Genomics Center [NCGC] U.S. Environmental Protection Agency [EPA] National Institutes of Environmental Health Sciences [NIEHS] National Toxicology Program [NTP] U.S. Food and Drug Administration [FDA] Tox21 Assay Overview: Measure of cell viability is critical in the cell-base assay. Analysis of cell viability is necessary for the characterization of cell responses to cytotoxic drugs and environmental stress. A RealTime-Glo MT Cell Viability Assay to monitor cell viability in real time of continues cell culture during 40 hours of compound treatment was used to screen Tox21 10K library compounds in Hek293 cells. The RealTime-Glo MT Cell Viability Assay is a nonlytic, homogeneous, bioluminescent method to measure cell viability in real time using a simple, plate-based method. The assay involves adding NanoLuc luciferase and a cell-permeant prosubstrate to cells in culture. Viable cells reduce the proprietary prosubstrate to generate a substrate for NanoLuc luciferase. This substrate diffuses from cells into the surrounding culture medium, where it is rapidly used by the NanoLuc Enzyme to produce a luminescent signal. The signal correlates with the number of viable cells, making the assay well suited for cytotoxicity studies.
Tox21 Assay Protocol Summary: The mixture of Hek293 cell suspension and reagents were dispensed at 600cells/6 ul/well in 1536-well tissue culture treated black solid bottom plates using a Multidrop dispenser. After the assay plates were incubated at a 37 C/5% CO2 incubator for 5 hours, 23 nL of compounds dissolved in DMSO, positive and negative controls was transferred to the assay plate by a pintool work station. The plates were incubated at 37 C for 40 hours. The luminescence intensity were measured at 0h, 8h, 16h, 24h, 32h and 40h time points using ViewLux plate reader during compound treatment.
Potency is read from the fitted curve at half-maximal effect.

Row | SMILES | Potency
1 | O=C(O)c1cc(=O)[nH]c(=O)[nH]1 | inactive
2 | CC/C(=C(/CC)c1ccc(O)cc1)c1ccc(O)cc1 | 15.4 µM (active)
3 | NCCN | inactive
4 | O=S1(=O)CCCO1 | inactive
5 | CC(C)=CCO | inactive
6 | Cc1ccc(S(=O)(=O)NCl)cc1 | inactive
7 | CN(C)CCCN1c2ccccc2Sc2ccc(Cl)cc21 | 30.9 µM (active)
8 | CCCCCCC(C)O (stereo not given) | inactive
9 | COc1ccc(C(=O)c2ccccc2O)c(O)c1 | inactive
10 | CCCN1C=CN(C)C1 | inactive
11 | O=[Se](O)O | inactive
12 | C=CC(C)(O)CCC=C(C)C (stereo not given) | inactive
13 | Cc1ccc(/C(=C\CN2CCCC2)c2ccccn2)cc1 | inactive
14 | CCCCCCCCCCCCCO | inactive
15 | O=C(CCCN1CCC(O)(c2ccc(Cl)cc2)CC1)c1ccc(F)cc1 | 13.8 µM (active) and 9.52 µM (active)
16 | NCCOCCO | inactive
17 | CC(=O)Oc1ccc(C(c2ccc(OC(C)=O)cc2)c2ccccn2)cc1 | inactive
18 | CCC(=O)O[C@H]1[C@H](O[C@@H]2[C@@H](C)[C@H](O[C@H]3C[C@@](C)(OC)[C@@H](O)[C@H](C)O3)[C@@H](C)C(=O)O[C@H](CC)[C@@](C)(O)[C@H](O)[C@@H](C)C(=O)[C@H](C)C[C@@]2(C)O)O[C@H](C)C[C@@H]1N(C)C | inactive
19 | Cc1ccc(C(C)(C)C)c(O)c1 | inactive
20 | c1ccc2c(c1)ccc1ncccc12 | inactive

Row | SMILES | Potency
21 | OC[C@H]1O[C@@H]2O[C@H]3[C@H](O)[C@@H](O)[C@@H](O[C@H]4[C@H](O)[C@@H](O)[C@@H](O[C@H]5[C@H](O)[C@@H](O)[C@@H](O[C@H]6[C@H](O)[C@@H](O)[C@@H](O[C@H]7[C@H](O)[C@@H](O)[C@@H](O[C@H]1[C@H](O)[C@H]2O)O[C@@H]7CO)O[C@@H]6CO)O[C@@H]5CO)O[C@@H]4CO)O[C@@H]3CO | inactive
22 | CCCCCCCC/C=C\CCCCCCCC(=O)O | inactive
23 | c1ccc2c(c1)[nH]c1ccccc12 | inactive
24 | C=CN1CCCC1=O | inactive
25 | CC/C=C\C/C=C\C/C=C\CCCCCCCC(=O)O | inactive
26 | Clc1ccc(Sc2cc(Cl)c(Cl)cc2Cl)cc1 | inactive
27 | CC(C)[C@@H]1CC[C@@H](C)CC1=O | inactive
28 | C=C[C@H]1CN2CC[C@H]1C[C@H]2[C@H](O)c1ccnc2ccc(OC)cc12 | inactive
29 | CCC(Cc1c(I)cc(I)c(N)c1I)C(=O)O (stereo not given) | inactive
30 | CN(C)/N=N/c1nc[nH]c1C(N)=O | inactive
31 | Brc1nc2ccccc2s1 | inactive
32 | C=C[C@H]1CN2CC[C@H]1C[C@@H]2[C@@H](O)c1ccnc2ccc(OC)cc12 | 42.9 µM (active) and inactive
33 | OCCNCCO | inactive
34 | [O-]/[N+](=N\O)c1ccccc1 | inactive
35 | C/C=C/C(=O)N(CC)c1ccccc1C | inactive
36 | Nc1ccc2c(O)cc(S(=O)(=O)O)cc2c1 | inactive
37 | O=C(O)CCCCCCCCCCCC(=O)O | inactive
38 | CC(=O)[C@H]1CC[C@H]2[C@@H]3CC=C4C[C@@H](O)CC[C@]4(C)[C@H]3CC[C@]12C | inactive
39 | C[C@]12C=CC(=O)C=C1CC[C@H]1[C@@H]3C[C@@H](O)[C@](O)(C(=O)CO)[C@@]3(C)C[C@H](O)[C@@]12F | inactive
40 | Cc1ccc2c(c1)C(=O)OC2=O | inactive
